Test results as given in paper PMC5540273 (PLoS ONE, 2017).
Like-named read-outs stand apart in the source and are kept apart here.

Assays:
Details in all cases: n = 1
BMPR1A = tested on: BMPR1A
BMPR1B = tested on: BMPR1B
BMPR2 = tested on: BMPR2
BMX = tested on: BMX
BRAF = tested on: BRAF
BRK = tested on: T1, BRK
T1 construct: gene PTK6

BRSK1 = tested on: BRSK1
BRSK2 = tested on: BRSK2
BTK = tested on: BTK
BUB1 = tested on: BUB1
CAMK1B = tested on: CAMK1B
CAMK1D = tested on: CAMK1D
CAMK1G = tested on: CAMK1G
CAMK1 = tested on: CAMK1
CAMK2A = tested on: CAMK2A
CAMK2B = tested on: CAMK2B
CAMK2D = tested on: CAMK2D
CAMK2G = tested on: CAMK2G
CAMK4 = tested on: CAMK4
CAMKK1 = tested on: CAMKK1
[1] = concentration: 1 μM, replicates: in singlicate
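Also: KINOMEscan kinase panel screen.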

COc1ccc(C2=C(Nc3cccc(C(=O)O)c3)C(=O)NC2=O)cc1 [SB-390765]
%Inh (BMPR1A; [1]): 13% | %Inh (BMPR1B; [1]): 4% | %Inh (BMPR2; [1]): 0% | %Inh (BMX; [1]): 17% | %Inh (BRAF; [1]): 9% | %Inh (BRK; [1]): 0% | %Inh (BRSK1; [1]): 0% | %Inh (BRSK2; [1]): 0% | %Inh (BTK; [1]): 0% | %Inh (BUB1; [1]): 0% | %Inh (CAMK1B; [1]): 44% | %Inh (CAMK1D; [1]): 18% | %Inh (CAMK1G; [1]): 0% | %Inh (CAMK1; [1]): 23% | %Inh (CAMK2A; [1]): 5% | %Inh (CAMK2B; [1]): 0% | %Inh (CAMK2D; [1]): 16% | %Inh (CAMK2G; [1]): 26% | %Inh (CAMK4; [1]): 0% | %Inh (CAMKK1; [1]): 0%

Cc1cccc(-c2nc(Nc3cccc(C(N)=O)c3)c3ccccc3n2)n1 [GW876019]
%Inh (BMPR1A; [1]): 74% | %Inh (BMPR1B; [1]): 0% | %Inh (BMPR2; [1]): 14% | %Inh (BMX; [1]): 0% | %Inh (BRAF; [1]): 0% | %Inh (BRK; [1]): 9% | %Inh (BRSK1; [1]): 18% | %Inh (BRSK2; [1]): 0% | %Inh (BTK; [1]): 9% | %Inh (BUB1; [1]): 16% | %Inh (CAMK1B; [1]): 0% | %Inh (CAMK1D; [1]): 0% | %Inh (CAMK1G; [1]): 9% | %Inh (CAMK1; [1]): 0% | %Inh (CAMK2A; [1]): 0% | %Inh (CAMK2B; [1]): 0% | %Inh (CAMK2D; [1]): 7% | %Inh (CAMK2G; [1]): 0% | %Inh (CAMK4; [1]): 3% | %Inh (CAMKK1; [1]): 12%

O=S(=O)(c1ccc(-c2ccnc3[nH]ccc23)cc1)N1CCCC1 [GSK846226]
%Inh (BMPR1A; [1]): 0% | %Inh (BMPR1B; [1]): 0% | %Inh (BMPR2; [1]): 24% | %Inh (BMX; [1]): 10% | %Inh (BRAF; [1]): 0% | %Inh (BRK; [1]): 0% | %Inh (BRSK1; [1]): 0% | %Inh (BRSK2; [1]): 0% | %Inh (BTK; [1]): 0% | %Inh (BUB1; [1]): 0% | %Inh (CAMK1B; [1]): 30% | %Inh (CAMK1D; [1]): 31% | %Inh (CAMK1G; [1]): 33% | %Inh (CAMK1; [1]): 39% | %Inh (CAMK2A; [1]): 47% | %Inh (CAMK2B; [1]): 12% | %Inh (CAMK2D; [1]): 44% | %Inh (CAMK2G; [1]): 34% | %Inh (CAMK4; [1]): 0% | %Inh (CAMKK1; [1]): 2%

Cc1c(O)cccc1Nc1ccnc2ccc(C(F)(F)F)cc12.Cl [GW466413]
%Inh (BMPR1A; [1]): 0% | %Inh (BMPR1B; [1]): 44% | %Inh (BMPR2; [1]): 0% | %Inh (BMX; [1]): 0% | %Inh (BRAF; [1]): 69% | %Inh (BRK; [1]): 86% | %Inh (BRSK1; [1]): 0% | %Inh (BRSK2; [1]): 0% | %Inh (BTK; [1]): 0% | %Inh (BUB1; [1]): 29% | %Inh (CAMK1B; [1]): 2% | %Inh (CAMK1D; [1]): 7% | %Inh (CAMK1G; [1]): 0% | %Inh (CAMK1; [1]): 1% | %Inh (CAMK2A; [1]): 0% | %Inh (CAMK2B; [1]): 0% | %Inh (CAMK2D; [1]): 0% | %Inh (CAMK2G; [1]): 0% | %Inh (CAMK4; [1]): 0% | %Inh (CAMKK1; [1]): 12%

Cc1ccc(NC(=O)Nc2cccc(C(F)(F)F)c2)cc1 [GSK955403]
%Inh (BMPR1A; 1 µM): 94.6% | %Inh (BMPR1B; 1 µM): 0% | %Inh (BMPR2; 1 µM): 1% | %Inh (BMX; 1 µM): 0% | %Inh (BRAF; 1 µM): 0% | %Inh (BRK; 1 µM): 0% | %Inh (BRSK1; 1 µM): 0% | %Inh (BRSK2; 1 µM): 0% | %Inh (BTK; 1 µM): 0% | %Inh (BUB1; 1 µM): 0% | %Inh (CAMK1B; 1 µM): 0% | %Inh (CAMK1D; 1 µM): 25% | %Inh (CAMK1G; 1 µM): 10% | %Inh (CAMK1; 1 µM): 7% | %Inh (CAMK2A; 1 µM): 32% | %Inh (CAMK2B; 1 µM): 25% | %Inh (CAMK2D; 1 µM): 8% | %Inh (CAMK2G; 1 µM): 4% | %Inh (CAMK4; 1 µM): 5% | %Inh (CAMKK1; 1 µM): 9%
